Here are results for 9 compounds from PubChem BioAssay (NCI).

Experiment [1] is described as follows: NCI Yeast Anticancer Drug Screen. Data for the rad50 strain (AID 155).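 Also: 0% = growth of vehicle-only cultures of the same strain.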 The conditions noted are these: S. cerevisiae rad50 strain growth inhibition, stronger effect = higher value. A digest of the protocol:
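Vehicle-treated cultures provide the reference for the growth inhibition reported for compound-exposed, repair-deficient yeast.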

The nature of experiment [2]: NCI Yeast Anticancer Drug Screen. Data for the mec2-1 strain (AID 157). The following applies: S. cerevisiae mec2-1 strain, stronger effect = higher value. A digest of the protocol: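 Strain: mec2-1 (DNA repair/cell cycle alteration). Compound exposure, then growth measured; inhibition expressed relative to vehicle.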
Experiment [3] is described as follows: NCI Yeast Anticancer Drug Screen. Data for the sgs1 mgt1 strain (AID 161).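 Also: 0% = growth of cultures given vehicle only.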 The conditions noted are these: S. cerevisiae sgs1 mgt1 strain, stronger effect = higher value. The essentials: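 Inhibition of yeast growth, normalised to vehicle-treated controls, is reported for a strain bearing genetic alterations in DNA damage repair.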
A short description of experiment [4]: NCI Yeast Anticancer Drug Screen. Data for the cln2 rad14 strain (AID 165).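 Also: 0% = growth equal to vehicle treated cultures.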 The conditions noted are these: S. cerevisiae cln2 rad14 strain, stronger effect = higher value. The essentials: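 Compounds are applied to the cln2 rad14 yeast strain, and growth is then compared with that of vehicle-treated cultures to give inhibition.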
The nature of experiment [5]: NCI Yeast Anticancer Drug Screen. Data for the bub3 strain (AID 167). The conditions noted are these: S. cerevisiae bub3 mutant strain, stronger effect = higher value. A digest of the protocol:
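Mutant yeast screening strain plus compound; vehicle-treated cultures serve as the 0% inhibition reference.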

Experiment [6] can be described thus: NCI Yeast Anticancer Drug Screen. Data for the mlh1 rad18 strain (AID 175). The following applies: S. cerevisiae mlh1 rad18 strain growth inhibition, stronger effect = higher value. The essentials:
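Read-out is yeast growth inhibition, calculated against vehicle-only controls. The compound was applied to a strain engineered with DNA damage repair alterations.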

Setting [7] is: at 5.0 µM (retest, dose inferred, filed as 0.5).
[8] abbreviates: at 50.0 µM (retest, dose inferred, filed as 5.0).

Compounds without any hit were thinned out: in the full panel of roughly 79,000, 15% have a hit. Unmarked numbers belong to inactive results. The source made the active and inactive calls. Rule as the data show it: active = growth inhibition above about 70%; inactive = the rest.

Regarding `CC1=CC(=N/O)/C=CC/1=C(\C#N)c1ccccc1`, the growth inhibition was -14% in experiment [1] (setting [7]); 99% (active) in experiment [1] (setting [8]); 99.2% (active) in experiment [1] (at 50.0 µM); -11% in experiment [2] (setting [7]); 99% (active) in experiment [2] (setting [8]); 99.4% (active) in experiment [2] (at 50.0 µM). Besides, the growth inhibition in experiment [3] (setting [7]) is -6%; in experiment [3] (setting [8]) it was 99% (active); in experiment [3] (at 50.0 µM), 99.4% (active); in experiment [4] (setting [7]), -47%; in experiment [4] (setting [8]), 99% (active); in experiment [4] (at 50.0 µM) it was 99.3% (active). In addition, the growth inhibition is -17% in experiment [5] (setting [7]); 99% (active) in experiment [5] (setting [8]); 99.4% (active) in experiment [5] (at 50.0 µM); -20% in experiment [6] (setting [7]); 100% (active) in experiment [6] (setting [8]); 98.7% (active) in experiment [6] (at 50.0 µM).
As to `Cc1coc(C)c1C(=S)Nc1ccc(Cl)c(C(=O)OC(C)C)c1`, the growth inhibition in experiment [1] (setting [7]) was 6%; in experiment [1] (setting [8]) it was 81% (active); in experiment [1] (at 50.0 µM), 84% (active); in experiment [2] (setting [7]), -8%; in experiment [2] (setting [8]), 77% (active); in experiment [2] (at 50.0 µM), 82.5% (active). The growth inhibition in experiment [3] (setting [7]) is -3%; in experiment [3] (setting [8]) it was 81% (active); in experiment [3] (at 50.0 µM), 85.2% (active); in experiment [4] (setting [7]), 20%; in experiment [4] (setting [8]) it was 88% (active); in experiment [4] (at 50.0 µM), 81.8% (active). Besides, the growth inhibition in experiment [5] (setting [7]) is -15%; in experiment [5] (setting [8]) it was 87% (active); in experiment [5] (at 50.0 µM) it was 82.9% (active); in experiment [6] (setting [7]) it was -9%; in experiment [6] (setting [8]), 86% (active); in experiment [6] (at 50.0 µM) it was 81.6% (active).
With `CCCCC#CC(=O)OCCC`, the growth inhibition in experiment [1] (setting [7]) is -1%; in experiment [1] (setting [8]) it was 2%; in experiment [1] (at 50.0 µM), 26.6%; in experiment [2] (setting [7]) it was 0%; in experiment [2] (setting [8]) it was 2%; in experiment [2] (at 50.0 µM), 15.8%. Besides, the growth inhibition in experiment [3] (setting [7]) was 2%; in experiment [3] (setting [8]), 2%; in experiment [3] (at 50.0 µM), 22.4%; in experiment [4] (setting [7]), -1%; in experiment [4] (setting [8]), -1%; in experiment [4] (at 50.0 µM), 85.5% (active). The growth inhibition in experiment [5] (setting [7]) was 1%; in experiment [5] (setting [8]), 0%; in experiment [5] (at 50.0 µM), -22.4%; in experiment [6] (setting [7]), -2%; in experiment [6] (setting [8]), -1%; in experiment [6] (at 50.0 µM), -9.75%.
With `CCCCCCc1ccc(O)c(Cl)c1`, the growth inhibition in experiment [1] (setting [7]) is 0%; in experiment [1] (setting [8]), 28%; in experiment [1] (at 50.0 µM), 98.8% (active); in experiment [2] (setting [7]), 0%; in experiment [2] (setting [8]) it was 15%; in experiment [2] (at 50.0 µM), 94% (active). Also, the growth inhibition in experiment [3] (setting [7]) is -1%; in experiment [3] (setting [8]) it was 15%; in experiment [3] (at 50.0 µM), 77.3% (active); in experiment [4] (setting [7]), -4%; in experiment [4] (setting [8]) it was -3%; in experiment [4] (at 50.0 µM), 44.1%. In addition, the growth inhibition is -5% in experiment [5] (setting [7]); -8% in experiment [5] (setting [8]); 57.4% in experiment [5] (at 50.0 µM); 0% in experiment [6] (setting [7]); 19% in experiment [6] (setting [8]); 89.6% (active) in experiment [6] (at 50.0 µM).
With `CC(=O)Nc1ccc(-c2csc(Nc3ccnc4cc(Cl)ccc34)n2)cc1`, the growth inhibition in experiment [1] (setting [7]) was 12%; in experiment [1] (setting [8]), 40%; in experiment [1] (at 50.0 µM) it was 69.8%; in experiment [2] (setting [7]) it was -4%; in experiment [2] (setting [8]) it was 46%; in experiment [2] (at 50.0 µM), 51.4%. The growth inhibition in experiment [3] (setting [7]) is 9%; in experiment [3] (setting [8]), 69%; in experiment [3] (at 50.0 µM), 72.8% (active); in experiment [4] (setting [7]), 0%; in experiment [4] (setting [8]), 4%; in experiment [4] (at 50.0 µM) it was 41%. Further, the growth inhibition in experiment [5] (setting [7]) was -2%; in experiment [5] (setting [8]) it was 40%; in experiment [5] (at 50.0 µM), 33.3%; in experiment [6] (setting [7]) it was 3%; in experiment [6] (setting [8]), 27%; in experiment [6] (at 50.0 µM), 82.9% (active).
Take `CC(=O)OC1=C(Br)CCc2ccccc21`: the growth inhibition was 13% in experiment [1] (setting [7]); 99% (active) in experiment [1] (setting [8]); 98.2% (active) in experiment [1] (at 50.0 µM); 13% in experiment [2] (setting [7]); 100% (active) in experiment [2] (setting [8]); 97.3% (active) in experiment [2] (at 50.0 µM). Further, the growth inhibition in experiment [3] (setting [7]) was 41%; in experiment [3] (setting [8]), 99% (active); in experiment [3] (at 50.0 µM), 91.2% (active); in experiment [4] (setting [7]) it was 11%; in experiment [4] (setting [8]) it was 98% (active); in experiment [4] (at 50.0 µM), 86.3% (active). Also, the growth inhibition is 18% in experiment [5] (setting [7]); 100% (active) in experiment [5] (setting [8]); 88.3% (active) in experiment [5] (at 50.0 µM); 39% in experiment [6] (setting [7]); 99% (active) in experiment [6] (setting [8]); 89.6% (active) in experiment [6] (at 50.0 µM).
As for `O=C1/C(=C/c2ccc(Cl)c(Cl)c2)CN(C(=O)CCN2CCOCC2)C/C1=C\c1ccc(Cl)c(Cl)c1`, the growth inhibition in experiment [1] (setting [7]) was 99% (active); in experiment [1] (setting [8]) it was 86% (active); in experiment [1] (at 50.0 µM), 41%; in experiment [2] (setting [7]), 99% (active); in experiment [2] (setting [8]) it was 94% (active); in experiment [2] (at 50.0 µM) it was 85.8% (active). For the same compound, the growth inhibition in experiment [3] (setting [7]) is 99% (active); in experiment [3] (setting [8]) it was 92% (active); in experiment [3] (at 50.0 µM), 85.2% (active); in experiment [4] (setting [7]), 90% (active); in experiment [4] (setting [8]), 89% (active); in experiment [4] (at 50.0 µM), 87.3% (active). For the same compound, the growth inhibition is 99% (active) in experiment [5] (setting [7]); 89% (active) in experiment [5] (setting [8]); 89% (active) in experiment [5] (at 50.0 µM); 99% (active) in experiment [6] (setting [7]); 88% (active) in experiment [6] (setting [8]); 87.5% (active) in experiment [6] (at 50.0 µM).
For the compound `O=[N+]([O-])c1cc(CNCCO)c(O)c2ncccc12`, the growth inhibition in experiment [1] (setting [7]) is 99% (active); in experiment [1] (setting [8]), 99% (active); in experiment [1] (at 50.0 µM) it was 98.7% (active); in experiment [2] (setting [7]) it was 100% (active); in experiment [2] (setting [8]), 99% (active); in experiment [2] (at 50.0 µM), 99.3% (active). The growth inhibition is 99% (active) in experiment [3] (setting [7]); 99% (active) in experiment [3] (setting [8]); 99.2% (active) in experiment [3] (at 50.0 µM); 95% (active) in experiment [4] (setting [7]); 98% (active) in experiment [4] (setting [8]); 97.9% (active) in experiment [4] (at 50.0 µM). In addition, the growth inhibition was 99% (active) in experiment [5] (setting [7]); 99% (active) in experiment [5] (setting [8]); 99% (active) in experiment [5] (at 50.0 µM); 99% (active) in experiment [6] (setting [7]); 99% (active) in experiment [6] (setting [8]); 98.8% (active) in experiment [6] (at 50.0 µM).
With `O=C(OCCCN1CCCC1)C(c1ccccc1)C1CCCCC1` (configuration not stated), the growth inhibition in experiment [1] (setting [7]) is 20%; in experiment [1] (setting [8]) it was 67%; in experiment [1] (at 50.0 µM), 63.8%; in experiment [2] (setting [7]), 9%; in experiment [2] (setting [8]), 87% (active); in experiment [2] (at 50.0 µM), 52.4%. The growth inhibition was 23% in experiment [3] (setting [7]); 91% (active) in experiment [3] (setting [8]); 85.9% (active) in experiment [3] (at 50.0 µM); 13% in experiment [4] (setting [7]); 81% (active) in experiment [4] (setting [8]); 79.8% (active) in experiment [4] (at 50.0 µM). For the same compound, the growth inhibition is 33% in experiment [5] (setting [7]); 91% (active) in experiment [5] (setting [8]); 54.4% in experiment [5] (at 50.0 µM); 42% in experiment [6] (setting [7]); 95% (active) in experiment [6] (setting [8]); 80.2% (active) in experiment [6] (at 50.0 µM).
